TDP1 cell CPT = growth inhibition of DT40 Tdp1-/-;hTDP1 cells with camptothecin (screen for TDP1 inhibitors) | chicken DT40 Tdp1-/-;hTDP1 cells + 20 nM CPT, ATP luminescence, 48 h | Potency, µM (doses to about 46.2 µM), usual class: inhibitors | 420,000 tested, 12% active; note: nearly all actives have a fitted effect of over 55% in size
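Chicken DT40 Tdp1-/- cells complemented with human TDP1, 400 cells/well, exposed to compounds plus 20 nM camptothecin for at least 48 h at 37 C; viability read as ATP content by CellTiter-Glo luminescence.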
Gal4-VP16 FLuc = counter-screen for ROR gamma inhibitors: Gal4-VP16 reporter; Drosophila S2 Gal4-VP16 UAS-luciferase, luminescence, 20 h; 310,000 tested, 3.5% active; Potency, µM (series often up to 53.6 µM), hits mostly inhibitors; AID 2546;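 note: Gal4-VP16 expression switched on by copper sulfate through the metallothionein promoter; nearly all actives have a fitted effect of over 50% in size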
TDP1 inh = blocks human tyrosyl-DNA phosphodiesterase 1; Potency, µM (top dose mostly 130 µM), most hits filed as inhibitors; 350,000 tested, 0.28% active; AID 485290; recombinant TDP1, AlphaScreen DNA substrate cleavage; Q9NUW8; note: nearly all actives have a fitted effect of over 40% in size
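Recombinant human Tdp1 (E. coli-expressed, 1 nM final) preincubated with compounds 15 min at room temperature, then 5'-biotin/3'-phosphotyrosine-FITC DNA substrate (15 nM final) added for 5 min. AlphaScreen beads (10 ug/ml final) added 10 min; cleavage lowers signal.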
TDP1 cell noCPT = qHTS for Inhibitors of human tyrosyl-DNA phosphodiesterase 1 (TDP1): qHTS in cells in absence of CPT; DT40 Tdp1-/- hTDP1 cells, no CPT, ATP luminescence, 48 h; Potency, µM (top dose mostly 46.2 µM), most hits filed as inhibitors; 420,000 tested, 15% active; note: nearly all actives have a fitted effect of over 55% in size
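A cellular qHTS used chicken DT40 cells lacking endogenous Tdp1 but carrying stably transfected human TDP1. Compounds were applied without camptothecin, and cell growth kinetics were judged by ATP-dependent luminescence after ≥48 hr.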
RORgamma inh = inhibitors of mouse ROR gamma transcriptional activity; P51450; Drosophila S2 Gal4-RORgamma UAS-luciferase reporter, 20 h; Potency, µM (series often up to 53.6 µM), most hits filed as inhibitors; 310,000 tested, 5.4% active; AID 2551; note: nearly all actives have a fitted effect of over 60% in size
Target sequence (P51450 whole entry, looked up, the tested form may be a part): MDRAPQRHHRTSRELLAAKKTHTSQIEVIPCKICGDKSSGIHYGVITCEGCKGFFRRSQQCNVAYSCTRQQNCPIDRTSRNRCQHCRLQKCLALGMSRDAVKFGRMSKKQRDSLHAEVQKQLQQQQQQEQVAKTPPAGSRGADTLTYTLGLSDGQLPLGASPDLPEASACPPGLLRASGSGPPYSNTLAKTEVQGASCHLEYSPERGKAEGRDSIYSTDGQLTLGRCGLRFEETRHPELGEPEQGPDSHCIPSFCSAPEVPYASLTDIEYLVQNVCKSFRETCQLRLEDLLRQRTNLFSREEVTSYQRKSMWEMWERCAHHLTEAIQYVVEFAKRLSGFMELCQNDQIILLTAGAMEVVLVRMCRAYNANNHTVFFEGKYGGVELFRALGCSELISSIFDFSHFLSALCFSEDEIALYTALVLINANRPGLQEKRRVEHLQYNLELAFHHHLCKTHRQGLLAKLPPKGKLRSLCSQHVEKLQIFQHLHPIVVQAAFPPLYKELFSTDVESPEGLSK
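In this cell-based reporter format, copper sulfate (700 uM final) drives Gal4–ROR gamma fusion expression from a metallothionein promoter in Drosophila Schneider cells; compounds preincubated 1 hr, reporter read after 20 hr at ambient temperature.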
Hits are given with their value; n = inactive; u = inconclusive; x = no result given; [ ] = remark or other dose. Hits are enriched below; roughly 19% of the tested compounds scored in any of these assays. Calls come from the whole dose curve; as a rule, active = well fitted curve in the direction sought with a large enough effect; inconclusive = small, poorly fitted or top-dose-only effect, or another doubt; inactive = no such curve, though single readings can be large; an effect the other way counts as inactive or inconclusive.

SMILES	TDP1 cell CPT	Gal4-VP16 FLuc	TDP1 inh	TDP1 cell noCPT	RORgamma inh
COC(=O)C1=C(C(C)=O)C(c2ccc(C)cc2)n2nnnc2N1 (stereo not given)	n	n	n	n	u
COc1cc(C(=O)N2CCN(c3ccccc3)CC2)c2ccccc2n1	0.92µM	x	x	0.731µM	x
CC(Sc1nnc(NC2CC2)s1)C(=O)Nc1ccc(N2CCOCC2)cc1 (stereo not given)	n	x	n	n	x
N#Cc1cccc(NC(=O)c2cc(C3CCCCN3S(=O)(=O)c3cccc4cccnc34)on2)c1 (stereo not given)	u	x	x	18µM	x
CC12CCC(c3nnc(SCc4ccc(Cl)cc4)nc31)C2(C)C (stereo not given)	n	n	n	n	u
CN1CCN(C(=O)C2=C[C@@H](c3coc4ccccc4c3=O)C[C@@H](OCc3ccc(CO)cc3)O2)CC1	n	n	n	n	n
Cn1c(CSCc2ccc(F)cc2)nnc1SCC(=O)Nc1nccs1	10µM	n	n	13µM	n
Cc1onc(-c2ccccc2Cl)c1C(=O)N1CCN(c2ccccc2)CC1	u	n	n	u	n
CCCOC(=O)c1cccc(Nc2nc(CCC)cc(=O)[nH]2)c1	16.4µM	x	n	14.6µM	x
C[Se]CC[C@H](N)C(=O)O	n	n	x	n	n
CCN1CCCC1CNC(=O)c1ccc2c(c1)NC(=O)/C(=C\c1ccc(OC)c(OC)c1)S2 (stereo not given)	u	u	n	16µM	u
O=C(C[C@@H]1C/C=C\C[C@@H](Cc2ccc(F)cc2)C(=O)OCCNC1=O)NCCO	n	x	n	n	x
COc1ccc(-c2c(C)nn(-c3ccccc3)c2N)cc1	n	n	n	n	n
Cc1cc(NC(=O)CCCN2C(=O)/C(=C\c3cccs3)SC2=S)no1	n	12.6µM	n	n	n
Cc1ccc2c(CN(C)Cc3ccccc3)cc(=O)oc2c1C	n	n	x	15µM	u
COc1cccc(CN2CCCC(c3nc(-c4ccncc4)ncc3-c3ccccc3C)C2)c1O (stereo not given)	u	x	x	n	x
CN(C)S(=O)(=O)c1ccc(-c2ccccc2)cc1	u	n	n	n	n
Cn1cnnc1SCC(=O)N1CCN(C(=O)c2ccco2)CC1	n	n	n	n	n
O=C(Nc1ccc(-c2nc3ccccc3s2)c(O)c1)c1ccc(Br)cc1	n	x	n[12.3 µM]	u	x
O=C(C[n+]1ccccc1)Nc1ccccc1Br	n	2.8µM	n	n	1.3µM
Cc1nc(C(F)(F)F)ccc1C(=O)N1CCCCC1	n	n	n	n	n
Clc1ccc2c(c1)C1CC2CCN1Cc1ccccc1 (stereo not given)	n	x	x	n	x
Cc1nn2c(-c3cccc(NC(=O)CSc4nc5ccccc5o4)c3)nnc2c2ccccc12	11.6µM	n	n	7.31µM	u
COc1ccccc1CC(=O)NCC1Cc2cc(F)cc(-c3cncnc3)c2O1 (stereo not given)	n[9.04 µM]	x	x	n	x
Cc1ccccc1P(=O)(c1ccccc1)c1ccccc1C	u	x	x	18µM	x
SMILES	TDP1 cell CPT	Gal4-VP16 FLuc	TDP1 inh	TDP1 cell noCPT	RORgamma inh
COc1ccc(Nc2cc(C(=O)NCc3ccco3)c3ccccc3n2)c(OC)c1	u	n	n	23µM	u
CC(=O)c1c(C)[nH]c(C(=O)OCc2ccc(F)cc2Cl)c1C	15µM	u	n	13µM	u
COc1cc(NC(=O)c2cccc3c(-c4cnn(C)c4)coc23)cc(OC)c1OC	4.6µM	x	x	3.3µM	x
O=C(Cn1ncc2c1-c1ccccc1OC2)Nc1cccc(Cl)c1	u	n	n	u	n
N=c1c(C(=O)NC2CCCCC2)cc2c(=O)n3ccccc3nc2n1CCc1ccccc1	u	n	n	21µM	n
Cc1ccc([N+](=O)[O-])cc1S(=O)(=O)Nc1ccc(N2CCOCC2)cc1	n	n	n	u	n
CCN(CC)S(=O)(=O)c1ccc(NC2c3ccccc3C(=O)N2Cc2ccc3c(c2)OCO3)cc1 (stereo not given)	16.4µM	n	n	u	n
COc1ccc2[nH]cc(CCNc3nc(-c4ccc(C(=O)N(C)C)cc4)nc4ccccc34)c2c1	20.6µM	n	n	7.31µM	u
CC(=O)Cc1nsc(NC(=O)c2ccccc2)n1	n	n	n	u	n
Cc1ccc2oc(=O)c3cc(C(=O)Nc4ccc(F)cc4F)sc3c2c1	u	x	n	25.9µM	x
O=C(CCN1C(=O)/C(=C/C=C/c2ccccc2)SC1=S)Nc1ccccn1	16µM	n	n	u	n
Nc1nc(SCc2ccccc2)c2ncn(C3OC(CO)C(O)C3O)c2n1 (stereo not given)	n	x	x	n	x
NC(=O)NOCc1ccc(F)cc1Cl	n	n	x	n	n
CC(C)=CCC/C(C)=C/C=N/NC(=O)c1cccc([N+](=O)[O-])c1	n	1.41µM	n	n	1.58µM
COCCNC(=S)N/N=C(\C)c1ccc(C)c([N+](=O)[O-])c1	1.3µM	3.98µM	n	1.46µM	3.55µM
Cc1ccc(S(=O)(=O)CC(=O)Nc2nnc(C(C)(C)C)s2)cc1	n	n	n	n	n
Cc1cccc(OCc2ccc(C(=O)N3CCOCC3)o2)c1	n	n	n	n	n
CCOc1ccc(Cn2c(CNS(=O)(=O)c3c(C)cc(C)cc3C)nc3cccnc32)cc1	u	x	n	18µM	x
Cn1c(=O)c2c(nc(N3CCCCC3)n2C)n(C)c1=O	n	n	n	n	n
COc1cccc(-c2nc(NCCc3c[nH]c4ccc(OC)cc34)c3ccccc3n2)c1	u	n	n	u	n
CCCCC(CC)COC(=O)c1ccccc1C(=O)O (stereo not given)	n	n	n	n	n
Cc1ccccc1-n1nnnc1Sc1nnnn1-c1ccccc1	12µM	u	n	8.2µM	u
CCCCc1oc2ccccc2c1C(=O)c1cc(I)c(N(CC)CCOCC)c(I)c1	7.1µM	x	n	4.5µM	x
